Here are results for 99 molecules from PubChem BioAssay AID588742 (Southern Research Specialized Biocontainment Screening …, 2011).

Hit rate of the full screen: of about 1,800 compounds, about 410 (23%) were called active. The rule behind the calls is not given here. A selection follows. Measured potencies and affinities stand elsewhere.

A short description of this test: viability of Vero cells under compound – cytotoxicity control for flavivirus capping enzyme inhibitors (AID 588742). To be noted: cytotoxicity counter-screen; series mostly up to 40 µM.
For `CCCCNC(=O)c1ccc2nc(-c3ccco3)c(-c3ccco3)nc2c1`, the molecule was classed as inactive.
As to `CC1=NN(c2ccc(C)c(C)c2)C(=O)C1C(c1cccc(O)c1)C1C(=O)N(c2ccc(C)c(C)c2)N=C1C` (centres undefined), the outcome was inactive.
Turning to `CCCCC1=CC2=C(c3ccco3)C(=O)C(C)(OC(=O)c3ccc(OC)cc3)C(=O)C2=CN1C(CO)CO` (centres undefined), the outcome was inactive.
The same measure for `C=CCOc1ccc(C(c2c(O)nc(SC)[nH]c2=O)c2c(O)nc(SC)[nH]c2=O)cc1`: “inactive”; for `CC(=O)N1c2ccc(S(=O)(=O)N(C)CC(=O)Nc3ccccc3C)cc2CC1C` (centres undefined): “inactive”.
For the molecule `O=C(CN1C(=O)/C(=C2/SC(=S)N(CCS(=O)(=O)O)C2=O)c2ccccc21)Nc1cccc(Br)c1`, the outcome was inactive.
On to `O=C(O)c1ccccc1NS(=O)(=O)c1ccc(NNC(=S)Nc2ccc(OC(F)F)cc2)c([N+](=O)[O-])c1`, for which the outcome was inactive.
With `C=CCNc1nc(Nc2ccc([N+](=O)[O-])cc2)nc(OC)n1`, the molecule was classed as inactive.
Regarding `O=C(Nc1ccc(Cl)cc1C(=O)O)c1ccc2c(c1)C(=O)N(Cc1ccco1)C2=O`, the call was inactive.
As to `C#CCOc1ccccc1/C=C1/C(=O)ON=C1C`, the molecule was called inactive.
As to `COc1ccc(-c2csc(NC(=O)c3ccccc3Br)c2C(=O)O)cc1`, the result was inactive.
In the case of `Cc1ccc(/C=N/NC(=O)c2nnn(-c3nonc3N)c2CSc2ccccc2)s1`, the outcome was inactive.
Next, `CCC(=O)OC1(C)C(=O)C2=COC(c3ccc(OC)cc3)=CC2=C(Br)C1=O` (centres undefined): “inactive”; `CCc1ccc(Nc2ccc(C(=O)O)cc2[N+](=O)[O-])cc1`: “inactive”.
The same measure for `O=C(Nc1cc(S(=O)(=O)N2CCOCC2)ccc1O)c1ccc2c(c1)S(=O)(=O)c1ccccc1C2=O`: “inactive”; for `O=S(=O)(Nn1c(O)c(C=C2N=c3ccccc3=N2)sc1=S)c1ccccc1`: “inactive”.
Take `O=C1ON=C(c2ccc([N+](=O)[O-])cc2)/C1=C/c1ccccc1O`: the molecule was classed as inactive.
For the molecule `O=C(NCc1ccccc1)c1sc(=S)n2c1[nH]c(=O)c1ccccc12`, the molecule was called inactive.
Consider `Nc1scc2c(C(=O)O)nn(-c3ccccc3)c(=O)c12`, for which the call was inactive.
As to `CCOC(=O)c1sc(N2C(=O)C(O)=C(C(=O)c3ccco3)C2c2ccc([N+](=O)[O-])cc2)nc1C` (centres undefined), the outcome was inactive.
Take `Cc1cc(O)c(C(C)C)cc1N=Cc1ccccc1O`: the molecule was classed as inactive.
As for `O=C1C(Cl)=C(N2CCN(Cc3ccccc3)CC2)C(=O)N1c1ccccc1`, the molecule was classed as inactive.
As for `CC(=O)Oc1oc(-c2ccccc2)nc1C=Nc1ccccc1`, the outcome was inactive.
With `COc1cc(C(=O)Nc2scc(-c3ccc(Br)cc3)c2C(=O)O)cc(OC)c1OC`, the result was inactive.
Next, `Cc1ccc(SCc2[nH]nc3c2C(c2ccco2)C(C#N)=C(N)O3)cc1` (centres undefined): “inactive”; `Nc1cccc2c1C(=O)N(C(=O)/C=C/c1cccc(F)c1)C2=O`: “inactive”; `O=[N+]([O-])c1ccc(O)c(C=Nc2ccc3c(c2)OCO3)c1`: “inactive”.
Take `Cc1cc(O)c(C(C)C)cc1N=Cc1cc([N+](=O)[O-])ccc1O`: the result was inactive.
For `CC[N+]1(CC)CC2CCC(C)(C1)C2(C)C` (centres undefined), the molecule was called inactive.
For `CCCn1c(C)cc(-c2csc(N)n2)c1C`, the molecule was called inactive.
Take `O=[N+]([O-])c1c(Nc2ccccc2O)cc(Cl)c2nonc12`: the result was inactive.
In the case of `O=C(O)c1cccc(Nc2cc(Cl)c3nonc3c2[N+](=O)[O-])c1`, the call was inactive.
For `O=[N+]([O-])c1ccc(O)c(Nc2c([N+](=O)[O-])ccc3nonc23)c1`, the outcome was inactive.
The same measure for `O=C(O)c1ccc(Nc2cc(Cl)c3nonc3c2[N+](=O)[O-])cc1`: “inactive”.
With `O=C(O)c1cc(Nc2cc(Cl)c3nonc3c2[N+](=O)[O-])ccc1O`, the outcome was inactive.
In the case of `Cc1ccc(/C=N/c2sc3c(c2C#N)CCC3)s1`, the result was inactive.
On to `COc1cc(C2C(C#N)=C(N)N(c3cccnc3)C3=C2C(=O)CCC3)ccc1O` (centres undefined), for which the result was inactive.
Take `CCCCCc1c2c(cc(O)c1C(=O)O)OC(=O)c1cc(C(=O)CCCC)c(OC)cc1O2`: the result was inactive.
For `COC(=O)Cc1ccc(NC(=S)Nc2ccc(N3CCOCC3)cc2)cc1`, the molecule was classed as inactive.
Next, `COc1cc(/C=C2/C(=O)NN(c3cccc(C)c3)C2=O)ccc1OC(=O)c1ccco1`: “inactive”.
On to `CCC(C)NC(=O)c1ccc(N2CCC3(CC2)OCCO3)c([N+](=O)[O-])c1` (centres undefined), for which the call was inactive.
With `CC(C)NC(=O)Cn1cc(S(=O)(=O)N2CCCC2)c(S(=O)(=O)N2CCCC2)c1`, the result was inactive.
With `CC(=O)Nc1ccc(C2=NNC(=NCC3CCCO3)SC2)cc1` (centres undefined), the molecule was called inactive.
For `O=C(O)CN1C(=O)/C(=C\c2cc(Br)ccc2OCc2ccc([N+](=O)[O-])cc2)SC1=S`, the molecule was classed as inactive.
Regarding `COc1ccc(-c2csc(/C(C#N)=C(\O)CSc3nccn3C)n2)cc1OC`, the molecule was classed as inactive.
In the case of `CCOc1ccc(C(c2c(O)nc(SC)n(C)c2=O)c2c(O)nc(SC)n(C)c2=O)cc1`, the outcome was inactive.
`COC(=O)C1=C(C(=O)OC)C(c2cc(Br)ccc2O)c2sc(=O)[nH]c2S1` (centres undefined): the molecule was called inactive.
Regarding `Cc1ccc(-c2c(C(=O)N/N=C/c3ccncc3)nnn2-c2nonc2N)cc1`, the outcome was inactive.
Regarding `COc1ccc(Cc2c(O)nc(SC)n(C(C)=O)c2=O)cc1`, the call was inactive.
`O=C(O)CN1C(=O)/C(=C\c2cccc(OCc3ccccc3)c2)SC1=S`: the result was inactive.
On to `O=C(CC(c1ccccc1)c1ccccc1O)N1CCCC1` (centres undefined), for which the call was inactive.
In the case of `O=C(O)c1ccc2c(c1Nc1ccccc1)C(=O)c1ccccc1C2=O`, the molecule was classed as inactive.
The same measure for `Cc1sc(C(C2C(=O)CC(C)(C)CC2=O)C2C(=O)CC(C)(C)CC2=O)cc1[N+](=O)[O-]`: “inactive”.
The same measure for `O=C(O)c1cccc(NS(=O)(=O)c2ccc(-c3ccc(S(=O)(=O)Nc4cccc(C(=O)O)c4)cc3)cc2)c1`: “inactive”; for `CCc1ccc(S(=O)(=O)ON2C(=O)c3ccccc3C2=O)cc1`: “inactive”; for `O=C(c1ccccc1NS(=O)(=O)c1ccc([N+](=O)[O-])cc1[N+](=O)[O-])N1O[C@@H]2C=C[C@H]1C2`: “inactive”.
As for `CCOc1ccc2c(c1)n([O-])c1c([n+]2=O)CCCC1`, the result was inactive.
With `COc1cc(C(=O)NC(C(=O)Nc2cccc(C(C)=O)c2)C(C)C)cc(OC)c1OC` (centres undefined), the molecule was classed as inactive.
`Cc1nn(CCc2nc(-c3ccco3)cs2)c2[nH]c(=O)cc(C(F)(F)F)c12`: the call was inactive.
As to `C/C(=N\Nc1cccc(C(=O)O)c1)c1ccc(Cl)s1`, the result was inactive.
Next, `COC1=C(Br)C(=O)c2ncccc2C1=O`: “inactive”.
As for `CC(C)c1ccc(NC(=O)COC(=O)CSc2nnc(N)s2)cc1`, the molecule was called inactive.
On to `CC(/C=C1\SC(=S)N(c2ccc(C(=O)O)cc2)C1=O)=C\c1ccccc1`, for which the call was inactive.
Turning to `CN(C)c1cc(N/N=C\c2ccccc2)nc(N(C)C)n1`, the molecule was called inactive.
With `COc1ccc(OC)c2c(C)cc(N3CCCCCC3)nc12`, the molecule was classed as inactive.
As to `O=C(O)CN1C(=O)/C(=C\c2cc(Br)ccc2OCc2ccccc2F)SC1=S`, the result was inactive.
Next, `COc1cccc(CNC(=O)c2cccnc2Sc2ccc(C)cc2C)c1`: “inactive”.
For `O=C(CCN1C(=O)S/C(=C\c2ccccc2)C1=O)Nc1ccc(S(=O)(=O)Nc2nccs2)cc1`, the call was inactive.
Next, `CCS(=O)(=O)c1nc(S(=O)(=O)c2ccc(Cl)cc2)c(NCCCN2CCCC2=O)s1`: “inactive”; `[O-][n+]1c2ccccc2[n+]([O-])c2cc(O)ccc21`: “inactive”; `CC(C)c1cccc(-c2ccc3c(c2)S(=O)(=O)c2cccc(C(=O)O)c2C3=O)c1`: “inactive”.
Consider `COc1cc(/C=N/NC(=S)N/N=C/c2cc(OC)c(OC)c(OC)c2)cc(OC)c1OC`, for which the call was inactive.
Next, `CN(C)c1ccc(N=Nc2ccc(S(=O)(=O)O)cc2)c2ccccc12`: “inactive”; `CC(=O)NC(CC(=O)OCC(=O)Nc1cc(S(=O)(=O)N2CCCCC2)ccc1C)c1ccccc1` (centres undefined): “inactive”; `C#CCOc1ccc(/C=C2/C(=O)ON=C2C)cc1Br`: “inactive”.
Consider `Cc1ccc(C)c(S(=O)(=O)/N=C2\C=C(NS(=O)(=O)c3ccccc3)C(=O)c3ccccc32)c1`, for which the outcome was inactive.
As for `Cc1cc(C)c(S(=O)(=O)ON2C(=O)c3ccccc3C2=O)cc1C`, the molecule was called inactive.
As for `O=C(OCCCN=C1NS(=O)(=O)c2ccccc21)c1ccc(F)cc1`, the result was inactive.
For `COc1cc(C2C(C#N)=C(N)OC3=C2C(=O)CC(C)(C)C3)cc([N+](=O)[O-])c1O` (centres undefined), the outcome was inactive.
As for `O=C(NN=Cc1cc(Br)c(O)c(Br)c1)c1ccccc1NS(=O)(=O)c1cccs1`, the molecule was called inactive.
The same measure for `CN(C)c1ccc(NC(=O)c2ccc(Cn3cc([N+](=O)[O-])cn3)cc2)cc1`: “inactive”.
On to `C/C(CCc1oc2c(Br)cc(Br)cc2c1-c1ccc(C)o1)=N\O`, for which the outcome was inactive.
Regarding `CC(=O)OCCNc1cc(SCc2ccco2)c2nonc2c1[N+](=O)[O-]`, the call was inactive.
Next, `CC(=O)OCCCNc1cc(SCc2ccco2)c2nonc2c1[N+](=O)[O-]`: “inactive”; `CCCC(=O)OCCNc1cc(SCc2ccco2)c2nonc2c1[N+](=O)[O-]`: “inactive”.
On to `CN(c1ccccc1)c1ccc(/C=C(/CCC(=O)O)c2nc3ccccc3s2)cc1[N+](=O)[O-]`, for which the outcome was inactive.
Regarding `COc1cc(/C=C2\C(=O)N(c3ccc(NC(C)=O)cc3)N=C2c2ccccc2)ccc1O`, the call was inactive.
Take `CCOc1ccc(N2C(=O)C(Cl)=C(Nc3ccccc3O)C2=O)cc1`: the molecule was called inactive.
On to `C=CCOc1c(Br)cc(/C=C2/C(=O)ON=C2C)cc1OC`, for which the outcome was inactive.
As for `Cc1cc(C2C(=O)CC(=O)CC2c2ccccc2)on1` (centres undefined), the molecule was called inactive.
With `COc1cc(/C=C2/C(=N)N3C(c4ccccc4)=CSC3=NC2=O)ccc1OCC(=O)O`, the molecule was called inactive.
With `CCc1ccc(N=C2NC(=O)/C(=C/c3cc(Br)c(OCC(=O)O)c(OC)c3)S2)cc1`, the molecule was classed as inactive.
Consider `O=C1/C(=C/c2cccs2)SC(=S)N1NS(=O)(=O)c1ccccc1`, for which the outcome was inactive.
Consider `CCCOC(=O)c1c(-c2ccc(C)cc2C)csc1NC(=O)C1C2CCC(O2)C1C(=O)O` (centres undefined), for which the call was inactive.
Take `COc1cccc(-c2[nH]nc3c2C(c2ccoc2)C(C#N)=C(N)O3)c1` (centres undefined): the molecule was classed as inactive.
In the case of `O=S(=O)(O)c1cc2onnc2c2ccccc12`, the outcome was inactive.
Next, `CC1CC(=O)C(C(C2=C(O)CC(C)CC2=O)c2ccccc2)=C(O)C1` (centres undefined): “inactive”; `Cc1[nH][nH]c(=O)c1C(c1ccc(-c2cccc(Cl)c2)o1)c1c(C)[nH][nH]c1=O`: “inactive”; `Cc1[nH][nH]c(=O)c1C(c1ccc(-c2ccc(Cl)c(C(=O)O)c2)o1)c1c(C)[nH][nH]c1=O`: “inactive”.
